# Test results as given in the supplement of paper PMC9262897, “Low-cost anti-mycobacterial drug discovery using engineered E. coli” (Nature Communications, 2022).
# Counter-ions that a name gives are not always drawn. ± gives the standard deviation of the averaged measurements.
# Key:
# Test in all cases: growth (OD600 after 10 h); higher = more growth (less inhibition)
# [1] = system: E. coli TESEC Alr+ wild-type control; conditions: compound 0.1 mM; raw OD600 reference: median of DMSO wells 0.241, cell-free background 0.041
# Description: (§1)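 TESEC Mtb Alr E. coli, or the Alr+ wild-type control, in 384-well plates with Prestwick library compounds at 0.1 mM and 1% DMSO, across arabinose induction levels of 1E3 to 1E7 nM. Growth is read as OD600 after 10 h at 37 °C in triplicate biological replicates.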
# [2] = system: E. coli TESEC Mtb Alr; conditions: compound 0.1 mM
# Description: as §1
# [3] = system: E. coli TESEC Mtb Asd; conditions: compound 0.1 mM
# Description: (§2)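 TESEC E. coli strains in which the native enzyme is deleted and replaced by arabinose-inducible Mtb Asd, DapB, CysH or TrpD, each grown in its selective medium. Strains were screened against the Prestwick library at 0.1 mM and 1% DMSO in 384-well format at low and high arabinose induction. Growth is read as OD600 after 10 h in triplicate.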
# [4] = system: E. coli TESEC Mtb DapB; conditions: compound 0.1 mM
# Description: as §2
# [5] = system: E. coli TESEC Alr+ wild-type control; conditions: compound 0.1 mM; raw OD600 reference: median of DMSO wells 0.49, cell-free background 0.052
# Description: (§3)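 TESEC Mtb Alr E. coli (ΔaraC ΔtolC ΔentC Δalr ΔdadX, arabinose-inducible Mtb Alr) or the Alr+ wild-type control strain, grown in defined M9-fructose medium without D-alanine in 96-well plates with Prestwick library compounds at 0.1 mM and 1% DMSO. Low Alr induction is 0.1 µM arabinose and high induction is 10 mM arabinose.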
# [6] = system: E. coli TESEC Mtb Alr; conditions: compound 0.1 mM; remark: listed apart in the source
# Description: as §3
# [7] = arabinose 1000 nM, raw OD600 reference: median of DMSO wells 0.294, cell-free background 0.041
# [8] = arabinose 10000 nM, raw OD600 reference: median of DMSO wells 0.264, cell-free background 0.041
# [9] = arabinose 100000 nM, raw OD600 reference: median of DMSO wells 0.201, cell-free background 0.041
# [10] = arabinose 1000000 nM, raw OD600 reference: median of DMSO wells 0.193, cell-free background 0.041
# [11] = arabinose 10000000 nM, raw OD600 reference: median of DMSO wells 0.146, cell-free background 0.041
# [12] = arabinose induction (level): High, raw OD600 reference: median of DMSO wells 0.331, cell-free background 0.041
# [13] = arabinose induction (level): Low, raw OD600 reference: median of DMSO wells 0.417, cell-free background 0.041
# [14] = arabinose induction (level): High, raw OD600 reference: median of DMSO wells […], cell-free background 0.041
# [15] = arabinose induction (level): Low, raw OD600 reference: median of DMSO wells 0.227, cell-free background 0.041
# [16] = arabinose 100 nM, raw OD600 reference: median of DMSO wells 0.413, cell-free background 0.052
# [17] = arabinose 10000000 nM, raw OD600 reference: median of DMSO wells […], cell-free background 0.052
SMILES,growth [1],"growth [2, 7]","growth [2, 8]","growth [2, 9]","growth [2, 10]","growth [2, 11]","growth [3, 12]","growth [3, 13]","growth [4, 14]","growth [4, 15]",growth [5],"growth [6, 16]","growth [6, 17]"
CN1C(=O)OC(C)(C)C1=O [Trimethadione],0.242 ± 0.0071,0.283 ± 0.0076,0.269 ± 0.012,0.202 ± 0.014,0.185 ± 0.0082,0.1382 ± 0.00081,0.297 ± 0.098,0.409 ± 0.037,0.193 ± 0.0086,0.229 ± 0.042,0.553 ± 0.073,0.423 ± 0.011,0.344 ± 0.02
Cc1nnc(NS(=O)(=O)c2ccc(N)cc2)s1 [Sulfamethizole],0.254 ± 0.0053,0.288 ± 0.011,0.236 ± 0.004,0.211 ± 0.032,0.155 ± 0.0088,0.139 ± 0.0043,0.326 ± 0.045,0.433 ± 0.018,0.189 ± 0.0042,0.183 ± 0.0058,0.462 ± 0.018,0.411 ± 0.011,0.33 ± 0.011
COC(=O)Nc1nc2cc(Sc3ccccc3)ccc2[nH]1 [Fenbendazole],0.233 ± 0.0041,0.273 ± 0.022,0.273 ± 0.012,0.189 ± 0.012,0.195 ± 0.057,0.144 ± 0.0032,0.382 ± 0.11,0.434 ± 0.018,0.2 ± 0.013,0.252 ± 0.041,0.56 ± 0.072,0.421 ± 0.0066,0.352 ± 0.025
CN(C)CCN(Cc1cccs1)c1ccccn1 [Methapyrilene hydrochloride],0.216 ± 0.0071,0.281 ± 0.012,0.252 ± 0.007,0.224 ± 0.024,0.165 ± 0.0065,0.143 ± 0.0051,0.257 ± 0.024,0.41 ± 0.059,0.175 ± 0.0071,0.193 ± 0.0062,0.644 ± 0.021,0.402 ± 0.011,0.332 ± 0.011
Clc1ccccc1CN1CCc2sccc2C1 [Ticlopidine hydrochloride],0.0758 ± 0.011,0.0555 ± 0.015,0.0438 ± 0.0013,0.0705 ± 0.024,0.0437 ± 0.00091,0.0565 ± 0.0013,0.236 ± 0.03,0.323 ± 0.07,0.195 ± 0.0059,0.23 ± 0.029,0.429 ± 0.015,0.345 ± 0.085,0.06587 ± 0.00038
CO[C@@]1(NC(=O)C(C(=O)O)c2ccc(O)cc2)C(=O)N2C(C(=O)O)=C(CSc3nnnn3C)CO[C@@H]21 (stereo partly specified) [Moxalactam disodium salt],0.03947 ± 0.00038,0.0445 ± 0.0063,0.0401 ± 0.00064,0.039 ± 0.0013,0.03987 ± 0.00015,0.0393 ± 0.00046,0.0546 ± 0.0041,0.0559 ± 0.007,0.0504 ± 0.0038,0.0472 ± 0.001,0.04587 ± 5.8e-05,0.0472 ± 0.00072,0.056 ± 0.0067
C[C@]12CC[C@H]3[C@@H](CCC4=CC(=O)CC[C@@]43C)[C@@H]1CC[C@@H]2C(=O)CO [Deoxycorticosterone],0.119 ± 0.0025,0.163 ± 0.022,0.152 ± 0.0059,0.122 ± 0.0033,0.107 ± 0.002,0.127 ± 0.006,0.363 ± 0.012,0.245 ± 0.01,0.136 ± 0.008,0.165 ± 0.0069,0.333 ± 0.018,0.362 ± 0.022,0.157 ± 0.0071
O=C(O)c1cc(=O)c2c(OCC(O)COc3cccc4oc(C(=O)O)cc(=O)c34)cccc2o1 [Cromolyn disodium salt],0.2571 ± 0.0016,0.311 ± 0.019,0.275 ± 0.0036,0.21 ± 0.014,0.201 ± 0.011,0.14 ± 0.0057,0.389 ± 0.04,0.489 ± 0.01,0.189 ± 0.013,0.228 ± 0.034,0.602 ± 0.064,0.403 ± 0.011,0.361 ± 0.01
CC(=O)Nc1c(I)c(C(=O)N[C@H]2C(O)O[C@H](CO)[C@@H](O)[C@@H]2O)c(I)c(N(C)C(C)=O)c1I (stereo partly specified) [Metrizamide],0.246 ± 0.014,0.307 ± 0.014,0.273 ± 0.0038,0.238 ± 0.034,0.188 ± 0.0051,0.16 ± 0.0066,0.247 ± 0.017,0.352 ± 0.0067,0.218 ± 0.025,0.212 ± 0.013,0.61 ± 0.014,0.403 ± 0.012,0.334 ± 0.011
CC1(C)S[C@@H]2[C@H](NC(=O)[C@H](C(=O)O)c3ccsc3)C(=O)N2[C@H]1C(=O)O [Ticarcillin sodium],0.256 ± 0.0056,0.296 ± 0.0051,0.28 ± 0.0035,0.2 ± 0.031,0.226 ± 0.0051,0.142 ± 0.0031,0.331 ± 0.056,0.305 ± 0.0068,0.178 ± 0.0019,0.196 ± 0.019,0.577 ± 0.095,0.419 ± 0.0051,0.354 ± 0.0093
COc1ccc(CC(C)NCC(O)c2ccc(O)c(NC=O)c2)cc1 (stereo unspecified) [Formoterol fumarate],0.235 ± 0.0095,0.298 ± 0.0087,0.293 ± 0.011,0.219 ± 0.024,0.18 ± 0.011,0.16 ± 0.0057,0.251 ± 0.018,0.395 ± 0.057,0.212 ± 0.019,0.238 ± 0.025,0.501 ± 0.04,0.41363 ± 5.8e-05,0.306 ± 0.019
C=C1c2c(Cl)ccc(O)c2C(O)=C2C(=O)[C@]3(O)C(O)=C(C(N)=O)C(=O)[C@@H](N(C)C)[C@@H]3[C@@H](O)[C@H]12.O=C(O)c1cc(S(=O)(=O)O)ccc1O [Meclocycline sulfosalicylate],0.0437 ± 0.0018,0.0465 ± 0.0035,0.04467 ± 0.00042,0.047 ± 0.001,0.04453 ± 0.00031,0.0463 ± 0.0019,0.0721 ± 0.0074,0.0594 ± 0.0053,0.156 ± 0.089,0.05473 ± 0.00042,0.05223 ± 0.00012,0.0611 ± 0.00062,0.0561 ± 0.00065
